# Hit rate of the full screen: of about 66,000 compounds, about 960 (1.5%) showed an effect of 50% or more. For the sample, strong results were picked, then their nearest neighbours and some compounds at random.
# System: Trypanosoma brucei
# Assay: Trypanosoma brucei 72 hour study
# Format: functional, organism-based
# Parameters: scale not given: in the data most compounds retested in dose-response had high values
smiles,measurement,setting,value
Cl.c1nc(CCC2CCCCN2)cc(N2CCCC2)n1 (configuration not stated),Percent Effect,"30.3 µM, […]",-10.52%
CC(C)N1CCC(N2CCC(C(=O)N(C)C)CC2)CC1.O=C(O)C(F)(F)F.O=C(O)C(F)(F)F,Percent Effect,"30.3 µM, […]",-22.06%
COC(=O)C1CCN(C(=O)c2cc(Br)ccc2-n2cnnn2)CC1,Percent Effect,"30 µM, 30.03 µM",-52.11%
CC(C)N1CCCC(C(=O)N2CCN(c3nsc4ccccc34)CC2)C1 (configuration not stated),Percent Effect,"30.3 µM, […]",50.26%
CCN1CC(C(=O)N2CCN(c3nsc4ccccc34)CC2)CCC1=O (configuration not stated),Percent Effect,"30.3 µM, […]",18.26%
NC(=O)N1CCCC(C(=O)N2CCN(c3nsc4ccccc34)CC2)C1 (configuration not stated),Percent Effect,"30.3 µM, […]",39.11%
CN(C)C(=O)c1cnc2n1CCN(Cc1cccnc1)C2.O=C(O)C(F)(F)F.O=C(O)C(F)(F)F,Percent Effect,"30.3 µM, […]",-389.6%
O=C(O)C(F)(F)F.O=C(O)C(F)(F)F.O=C(O)C(F)(F)F.c1ccc(CN2CCc3c(COCC4CC4)cncc3C2)nc1,Percent Effect,"30.3 µM, […]",-75.06%
CN1C[C@@H](N)C[C@H]1C(=O)N1CCC(CCCc2ccccc2)CC1,Percent Effect,"30 µM, 30.03 µM",-31.74%
OC1(CN2CCCCC2)CCN(c2ccc(C(F)(F)F)cn2)C1 (configuration not stated),Percent Effect,"30.3 µM, […]",3.051%
N#CC1=C(N)Nn2c(nnc2-c2ccccc2F)S1,Percent Effect,"30 µM, 30.03 µM",-51.04%
CCn1cc(CNc2ccc(F)c(N3CCCS3(=O)=O)c2)cn1,Percent Effect,"30 µM, 30.03 µM",-16.14%
CCn1cc(CNc2ccc3nccnc3c2)cn1,Percent Effect,"30 µM, 30.03 µM",99.73%
CCn1cc(CNc2ccc(Br)c(OC)c2)cn1,Percent Effect,"30 µM, 30.03 µM",-16.49%
Nc1cc(N2CCC(c3cc(Cc4ccccc4)n[nH]3)CC2)ccn1,Percent Effect,"30.3 µM, […]",99.46%
Nc1nc(O)cc(N2CCC(c3cc(Cc4ccccc4)n[nH]3)CC2)n1,Percent Effect,"30.3 µM, […]",-102.6%
Nc1nccc(N2CCC(c3cc(Cc4ccccc4)n[nH]3)CC2)n1,Percent Effect,"30.3 µM, […]",36.98%
COc1ccc(C(=O)NCC(c2cccn2C)N2CCCC2)cc1OC (configuration not stated),Percent Effect,"30.3 µM, […]",-9.189%
COc1cccc(OC)c1C(=O)NCC(c1cccn1C)N1CCCC1 (configuration not stated),Percent Effect,"30.3 µM, […]",99.38%
COc1cccc(C(=O)NCC(c2cccn2C)N2CCCC2)c1OC (configuration not stated),Percent Effect,"30.3 µM, […]",-16.52%
CO[C@@H]1CCN(C(=O)Cc2ccsc2)[C@H]1Cc1cccnc1.O=C(O)C(F)(F)F,Percent Effect,"30.3 µM, […]",-12.88%
Cc1cccc(COC[C@H]2CC[C@H]3[C@H](CCN3C(=O)CC3CC3)O2)n1.O=C(O)C(F)(F)F,Percent Effect,"30 µM, 30.03 µM",22.76%
CCOc1ccc(CN[C@@H]2COC[C@H]2c2ccc(F)cc2)cc1.O=C(O)CC(O)(CC(=O)O)C(=O)O,Percent Effect,"30.3 µM, […]",-47.65%
COCCN1C[C@H]2CC[C@@H]1CN(C(=O)CCn1cc(Cl)cn1)C2,Percent Effect,"30.3 µM, […]",4.772%
Cc1nc(CNc2nc(-c3ccco3)nc3c2CCNCC3)n[nH]1,Percent Effect,"30 µM, 30.03 µM",14.93%
Cc1nc2c(c(NCc3ccc(-c4ccccn4)s3)n1)CCNCC2,Percent Effect,"30.3 µM, […]",42.43%
Cc1nc2c(c(NCC3Cc4ccccc4CN3C)n1)CCNCC2 (configuration not stated),Percent Effect,"30.3 µM, […]",15.13%
Cc1nc2c(c(NCc3cc4ccccc4s3)n1)CCNCC2,Percent Effect,"30.3 µM, […]",99.88%
Cc1nc2c(c(NCc3nc4ccccc4s3)n1)CCNCC2,Percent Effect,"30.3 µM, […]",53.81%
Cc1nc2c(c(NCC(O)c3ccccc3Cl)n1)CCNCC2 (configuration not stated),Percent Effect,"30 µM, 30.03 µM",-31.73%
CC(C)CN1CCO[C@H]2CCN(c3cnccn3)CC[C@@H]21.O=C(O)C(F)(F)F,Percent Effect,"30.3 µM, […]",-43.11%
CCCS(=O)(=O)N1C[C@H]2C[C@H](C(=O)N3CCCC3)[C@@H](C1)O2,Percent Effect,"30.3 µM, […]",-3.417%
Cc1occc1C(=O)N1C[C@@H]2OCCN(C(C)C)[C@@H]2C1.O=C(O)C(F)(F)F,Percent Effect,"30 µM, 30.03 µM",5.268%
CS(=O)(=O)N1CCN(CC(O)COc2ccc(Cl)cc2)CC1 (configuration not stated),Percent Effect,10 µM,-47.15%
Cc1csc(CN2CCC[C@]3(C[C@@H](OCC4CC4)CO3)C2)n1.O=C(O)C(F)(F)F,Percent Effect,"30 µM, 30.03 µM",-17.53%
Cc1cc(F)ccc1CN1CCCC(O)(CN2CCCC2)C1 (configuration not stated),Percent Effect,"30.3 µM, […]",54.93%
OC1(CN2CCCC2)CCCN(Cc2ccc(F)cc2Cl)C1 (configuration not stated),Percent Effect,"30 µM, 30.03 µM",-4.937%
Cc1cc(F)ccc1CN1CCC(O)(CN2CCCCC2)C1 (configuration not stated),Percent Effect,"30 µM, 30.03 µM",-52.45%
CN(C)CCN(Cc1ccccn1)Cc1ccnn1C1CCCCO1.O=C(O)CC(O)(CC(=O)O)C(=O)O (configuration not stated),Percent Effect,"30.3 µM, […]",-14.13%
Cn1nnc2c1C(COCC1CC1)CN(Cc1ccoc1)C2.O=C(O)C(F)(F)F (configuration not stated),Percent Effect,"30 µM, 30.03 µM",5.795%
CNc1cc(C)nc(N2Cc3cnn(Cc4ccc(F)cc4)c3C2)n1,Percent Effect,"30 µM, 30.03 µM",98.86%
Cc1nc(N2Cc3cnn(Cc4ccc(F)cc4)c3C2)no1,Percent Effect,"30 µM, 30.03 µM",12.66%
CCNc1ccnc(N2Cc3cnn(Cc4ccc(F)cc4)c3C2)n1,Percent Effect,"30 µM, 30.03 µM",57.35%
Fc1ccc(Cn2ncc3c2CN(c2ncccn2)C3)cc1,Percent Effect,"30 µM, 30.03 µM",2.324%
Cc1ccnc(N2Cc3cnn(Cc4ccc(F)cc4)c3C2)n1,Percent Effect,"30 µM, 30.03 µM",-9.847%
Cc1cc(C)nc(N2Cc3cnn(Cc4ccc(F)cc4)c3C2)n1,Percent Effect,"30 µM, 30.03 µM",3.465%
CC(C)c1nn(C)c(Cl)c1CNCc1ccc(N(C)C)nc1.Cl,Percent Effect,"30.3 µM, […]",12.78%

# From ChEMBL document CHEMBL3988442, “University of Dundee, Small-Polar-MMV Screening Library” (2021)
